# PubChem BioAssay (NCI)
# This is part of a sample that, as a whole, favours compounds with a hit. Of some 79,000 tested, about 15% had one in any assay. Values without a mark were called inactive. Active and inactive are the calls of the source. No stated cut-off is given here; in the data, active means growth inhibition above about 70%; inactive means the rest.
# Experiments:
# [1] = NCI Yeast Anticancer Drug Screen. Data for the rad50 strain (AID 155);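 further: 0% = growth of vehicle-only cultures of the same strain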; details: S. cerevisiae rad50 strain growth inhibition, hits give high values
# Method in brief: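 DNA repair mutant yeast, compound exposure, growth read-out; inhibition is taken relative to vehicle.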
# [2] = NCI Yeast Anticancer Drug Screen. Data for the mec2-1 strain (AID 157); details: S. cerevisiae mec2-1 strain, hits give high values
# Method in brief: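 Each compound was tested on mec2-1 yeast, a strain altered in DNA damage repair or cell cycle control. Growth inhibition is reported relative to vehicle.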
# [3] = NCI Yeast Anticancer Drug Screen. Data for the sgs1 mgt1 strain (AID 161);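 further: 0% = growth of cultures given vehicle only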; details: S. cerevisiae sgs1 mgt1 strain, hits give high values
# Method in brief: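 Test agents were incubated with a DNA-repair-mutant yeast strain. Growth was then read and compared against vehicle-treated controls.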
# [4] = NCI Yeast Anticancer Drug Screen. Data for the cln2 rad14 strain (AID 165);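 further: 0% = growth equal to vehicle treated cultures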; details: S. cerevisiae cln2 rad14 strain, hits give high values
# Method in brief: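 Test compounds were added to cln2 rad14 yeast cultures; inhibition of growth was then determined by comparison with vehicle treatment.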
# [5] = NCI Yeast Anticancer Drug Screen. Data for the bub3 strain (AID 167); details: S. cerevisiae bub3 mutant strain, hits give high values
# Method in brief: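 In this screen, a yeast mutant lacking normal mitotic checkpoint function is challenged with compound. Relative growth versus vehicle gives the inhibition value.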
# [6] = NCI Yeast Anticancer Drug Screen. Data for the mlh1 rad18 strain (AID 175); details: S. cerevisiae mlh1 rad18 strain growth inhibition, hits give high values
# Method in brief: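 Inhibition values reflect reduced growth of mutant yeast versus vehicle-treated controls following compound exposure; the mutations affect DNA damage repair.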
# [7] = at 5.0 µM (retest, dose inferred, filed as 0.5)
# [8] = at 50.0 µM (retest, dose inferred, filed as 5.0)
SMILES,"growth inhibition [1, 7]","growth inhibition [1, 8]",growth inhibition ([1]; at 50.0 µM),"growth inhibition [2, 7]","growth inhibition [2, 8]",growth inhibition ([2]; at 50.0 µM),"growth inhibition [3, 7]","growth inhibition [3, 8]",growth inhibition ([3]; at 50.0 µM),"growth inhibition [4, 7]","growth inhibition [4, 8]",growth inhibition ([4]; at 50.0 µM),"growth inhibition [5, 7]","growth inhibition [5, 8]",growth inhibition ([5]; at 50.0 µM),"growth inhibition [6, 7]","growth inhibition [6, 8]",growth inhibition ([6]; at 50.0 µM)
O=C(NC1(OC(=O)c2ccc(Cl)cc2)CC1)c1ccc(Cl)cc1,6%,97% (active),97.8% (active),14%,98% (active),97.9% (active),15%,91% (active),95.5% (active),25%,97% (active),97.5% (active),-8%,98% (active),97.1% (active),24%,97% (active),96.8% (active)
CCOC(=O)c1cc(C)c(O)c(C(=O)OCC)c1,-9%,4%,-0.45%,-12%,-27%,16.1%,1%,22%,0.65%,26%,31%,6.8%,13%,27%,52.4%,-28%,-9%,-10.8%
CN(C)C=C1C(Cl)=C(C=O)CC(C=O)=C1Cl,2%,24%,12.3%,3%,26%,23.1%,3%,36%,63.7%,-2%,3%,40.3%,-2%,9%,18.5%,0%,-12%,89.5% (active)
O=S(=O)(Nc1ccccc1)c1ccccc1C=C(c1ccccc1)c1ccccc1,37%,75% (active),85.1% (active),35%,90% (active),86% (active),46%,90% (active),86.5% (active),13%,84% (active),80.3% (active),43%,82% (active),80.3% (active),81% (active),84% (active),85.8% (active)
O=C1Nc2ccccc2C(=O)C1(Cc1ccccc1)C(=O)c1ccccc1 (configuration not stated),14%,26%,97% (active),-1%,-9%,97.2% (active),11%,25%,97.5% (active),-1%,10%,97.5% (active),11%,12%,97.5% (active),4%,33%,97.4% (active)
CC(C)(C)C(OC(=O)Nc1ccccc1)C(C)(C)C,-1%,29%,-0.7%,-18%,-5%,-2.2%,4%,8%,-9.55%,9%,16%,-61.5%,-1%,37%,5.1%,9%,36%,6.25%
Oc1c(N(Cc2ccccc2)Cc2ccccc2)ccc2cccnc12,-2%,96% (active),98.4% (active),-15%,96% (active),98.5% (active),-1%,97% (active),98.6% (active),-15%,95% (active),96.2% (active),-8%,97% (active),98.8% (active),1%,96% (active),98% (active)
CC(O[Si](c1ccccc1)(c1ccccc1)C(C)(C)C)[C@H](NC(=O)OC(C)(C)C)C(=O)O[Si](c1ccccc1)(c1ccccc1)C(C)(C)C (some centres not stated),91% (active),99% (active),89.9% (active),88% (active),99% (active),92.9% (active),96% (active),100% (active),92.8% (active),93% (active),99% (active),91.2% (active),71% (active),84% (active),91.3% (active),93% (active),99% (active),89% (active)
C[n+]1c(/C=C/c2cccc([N+](=O)[O-])c2)sc2ccccc21,10%,97% (active),97.6% (active),15%,99% (active),96.2% (active),-1%,98% (active),97.9% (active),14%,97% (active),98.8% (active),7%,97% (active),96% (active),13%,98% (active),99.2% (active)
